# Assay results as given in PubChem BioAssay (NCATS).
# Unmarked numbers belong to inactive results. Calls follow the shape of the dose curve; as a rule, active = well fitted curve in the direction sought with a large enough effect; inconclusive = small, poorly fitted or top-dose-only effect, or another doubt; inactive = no such curve, though single readings can be large or run the other way. Inconclusive results are not listed.
# Biological target: Protein phosphatase 1D (Homo sapiens) (UniProt O15297)
# Assay: Rhodamine-PBP qHTS Assay for Modulators of WT P53-Induced Phosphatase 1 (WIP1) (AID 1347425); also: % of control where 0% means no effect
# Settings: recombinant WIP1, Rhodamine-PBP phosphate fluorescence, real-time; series mostly up to 57.5 µM; activity change, negative = inhibition: at the top concentration
# How it was run: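 Read-out: Rhodamine-PBP fluorescence (ex 525/em 598 nm) for released Pi, read each minute for 11 min after adding 10 uM VEPPL-pS-QETFS; signal taken as f1 minus pre-substrate f0. Enzyme 5 nM WIP1 with 1 hr room-temperature compound preincubation.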
# Protein phosphatase 1D (Homo sapiens), sequence (O15297 whole entry, looked up): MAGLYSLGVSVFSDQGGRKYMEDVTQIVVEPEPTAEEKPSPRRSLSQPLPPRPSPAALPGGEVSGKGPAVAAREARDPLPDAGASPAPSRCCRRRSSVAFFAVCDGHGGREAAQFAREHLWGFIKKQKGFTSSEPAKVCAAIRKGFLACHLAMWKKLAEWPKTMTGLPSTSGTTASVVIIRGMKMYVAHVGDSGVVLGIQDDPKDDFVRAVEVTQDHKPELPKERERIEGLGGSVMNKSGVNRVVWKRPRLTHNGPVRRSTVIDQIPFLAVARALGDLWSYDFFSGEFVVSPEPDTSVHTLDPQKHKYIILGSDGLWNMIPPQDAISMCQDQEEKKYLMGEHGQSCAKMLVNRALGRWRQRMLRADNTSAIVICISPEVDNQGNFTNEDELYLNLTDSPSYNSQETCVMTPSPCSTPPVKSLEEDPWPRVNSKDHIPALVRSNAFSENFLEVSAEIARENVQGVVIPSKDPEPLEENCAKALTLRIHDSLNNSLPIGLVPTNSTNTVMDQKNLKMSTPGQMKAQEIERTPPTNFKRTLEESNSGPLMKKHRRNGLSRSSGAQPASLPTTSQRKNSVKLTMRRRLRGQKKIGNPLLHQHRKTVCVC
row,Compound,"activity change, negative = inhibition"
1,CCN(CC)CCCN(c1ccccc1)C1Cc2ccccc2C1,15.1%
2,CCN(CC)CC(=O)Nc1c(C)cccc1C,15%
3,C[N+](C)(C)CCOC(=O)CCC(=O)OCC[N+](C)(C)C,6.78%
4,CCO/C([O-])=N/c1c[n+](N2CCOCC2)no1,9.66%
5,CCc1c(C)[nH]c2c1C(=O)C(CN1CCOCC1)CC2 (stereo not given),8.42%
6,Cc1nc2sccn2c(=O)c1CCN1CCC(=C(c2ccc(F)cc2)c2ccc(F)cc2)CC1,25.6%
7,CCCN1C[C@H](CSC)C[C@@H]2c3cccc4[nH]cc(c34)C[C@H]21,21.4%
8,CCn1ccnc1CC1COc2ccccc2O1 (stereo not given),16.2%
9,CC(C)COCC(CN(Cc1ccccc1)c1ccccc1)N1CCCC1 (stereo not given),6.78%
10,NC(=O)c1ncn([C@@H]2O[C@H](CO)[C@@H](O)[C@H]2O)c1O,-8.88%
11,COc1ccc([C@@H]2Sc3ccccc3N(CCN(C)C)C(=O)[C@@H]2OC(C)=O)cc1,11.3%
12,CC(=O)[C@]1(O)Cc2c(O)c3c(c(O)c2[C@@H](O[C@H]2C[C@H](N)[C@H](O)[C@H](C)O2)C1)C(=O)c1ccccc1C3=O,-5.99%
13,C[C@]12CCC(=O)C=C1CC[C@@H]1[C@@H]2CC[C@@]2(C)[C@H]1CC[C@]2(O)C(=O)CO,9.81%
14,CCN1CCc2nc(N)oc2CC1,1.39%
15,CN/C(=C\[N+](=O)[O-])NCCSCc1ccc(CN(C)C)o1,-24%
16,COc1ccc(CCN(C)CCCC(C#N)(c2cc(OC)c(OC)c(OC)c2)C(C)C)cc1OC (stereo not given),4.41%
17,CNCCCN1c2ccccc2CCc2ccccc21,10.3%
18,CNCCC(Oc1ccccc1OC)c1ccccc1 (stereo not given),3.94%

row,Compound,"activity change, negative = inhibition"
1,O=C(CCNNC(=O)c1ccncc1)NCc1ccccc1,10.4%
2,C[N+](C)(C)CCOC(N)=O,9.58%
3,c1cnc(N2CCN(Cc3ccc4c(c3)OCO4)CC2)nc1,13.1%
4,CN(C)CCCN1c2ccccc2Sc2ccccc21,0.154%
5,O=C1CC2(CCCC2)CC(=O)N1CCCCN1CCN(c2ncccn2)CC1,8.65%
6,C(=C\c1ccccc1)/CN1CCN(C(c2ccccc2)c2ccccc2)CC1,23.2%
7,NC(Cc1ccc(Cl)cc1)C(=O)O (stereo not given),-2.63% [at 0.575 µM]
8,NC(=O)c1cn(Cc2c(F)cccc2F)nn1,4.02%
9,CCCN(CCC)C(=O)C(CCC(=O)O)NC(=O)c1ccccc1 (stereo not given),0.386%
10,CC(N=C(NC#N)Nc1ccncc1)C(C)(C)C (stereo not given),-1.69%
11,CC(=O)OCC1=C(C(=O)O)N2C(=O)[C@@H](NC(=O)Cc3cccs3)[C@H]2SC1,-7.21%
12,CSc1ccc(C(=O)c2[nH]c(=O)[nH]c2C)cc1,-3.84%
13,COC(=O)[C@@H](N)Cc1ccc(O)c(O)c1,-5.18%
14,c1cc(CN2CCCCC2)cc(OCCCNc2nc3ccccc3s2)c1,6.88%
15,Cc1cccc(C)c1NC(=O)C(C)N (stereo not given),3.24%
16,NCCCNCCSP(=O)(O)O,1.47% [at 11.5 µM]
17,Cc1scc2c1N(C(=O)CN1CCN(C)CC1)c1ccccc1NC2=O,8.5%

# Tested on: not listed separately
# Assay: Validation qHTS assay for inhibitors of Activation Induced Cytidine Deaminase (AID): UDG Counterscreen signal (AID 1347427); also: 0% is about no effect
# Settings: biochemical UDG counterscreen, fluorescence signal; series mostly up to 115 µM; activity, negative = inhibition: at the top concentration
# How it was run: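 Fluorescence at 560 nm excitation, 665 nm emission reports UDG signal after 250 mM NaOH (2x) addition and 30 min. Enzymes (AID 1 uM, UDG 2 U/mL, at 4/3x) preincubated 10 min with compound, then 4 h with 4x 250 nM DJC20/DJC23 substrate at room temperature.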
row,Compound,"activity, negative = inhibition"
1,CCN(CC)CCCN(c1ccccc1)C1Cc2ccccc2C1,-0.718%
2,CCN(CC)CC(=O)Nc1c(C)cccc1C,14.4%
3,C[N+](C)(C)CCOC(=O)CCC(=O)OCC[N+](C)(C)C,6.31%
4,CCO/C([O-])=N/c1c[n+](N2CCOCC2)no1,5.47%
5,CCc1c(C)[nH]c2c1C(=O)C(CN1CCOCC1)CC2 (stereo not given),6.55%
6,Cc1nc2sccn2c(=O)c1CCN1CCC(=C(c2ccc(F)cc2)c2ccc(F)cc2)CC1,-9.95%
7,CCCN1C[C@H](CSC)C[C@@H]2c3cccc4[nH]cc(c34)C[C@H]21,10.4%
8,CCn1ccnc1CC1COc2ccccc2O1 (stereo not given),5.42%
9,CC(C)COCC(CN(Cc1ccccc1)c1ccccc1)N1CCCC1 (stereo not given),1.35%
10,NC(=O)c1ncn([C@@H]2O[C@H](CO)[C@@H](O)[C@H]2O)c1O,10.2%
11,COc1ccc([C@@H]2Sc3ccccc3N(CCN(C)C)C(=O)[C@@H]2OC(C)=O)cc1,9.77%
12,CC(=O)[C@]1(O)Cc2c(O)c3c(c(O)c2[C@@H](O[C@H]2C[C@H](N)[C@H](O)[C@H](C)O2)C1)C(=O)c1ccccc1C3=O,31%
13,C[C@]12CCC(=O)C=C1CC[C@@H]1[C@@H]2CC[C@@]2(C)[C@H]1CC[C@]2(O)C(=O)CO,-1.75%
14,CCN1CCc2nc(N)oc2CC1,10.3%
15,CN/C(=C\[N+](=O)[O-])NCCSCc1ccc(CN(C)C)o1,6.84%
16,COc1ccc(CCN(C)CCCC(C#N)(c2cc(OC)c(OC)c(OC)c2)C(C)C)cc1OC (stereo not given),-7.97%
17,CNCCCN1c2ccccc2CCc2ccccc21,9.9%
18,CNCCC(Oc1ccccc1OC)c1ccccc1 (stereo not given),9.13%

row,Compound,"activity, negative = inhibition"
1,O=C(CCNNC(=O)c1ccncc1)NCc1ccccc1,8.37%
2,C[N+](C)(C)CCOC(N)=O,12.7%
3,c1cnc(N2CCN(Cc3ccc4c(c3)OCO4)CC2)nc1,1.96%
4,CN(C)CCCN1c2ccccc2Sc2ccccc21,2.41%
5,O=C1CC2(CCCC2)CC(=O)N1CCCCN1CCN(c2ncccn2)CC1,1.82%
6,C(=C\c1ccccc1)/CN1CCN(C(c2ccccc2)c2ccccc2)CC1,-5.8%
7,NC(Cc1ccc(Cl)cc1)C(=O)O (stereo not given),11.8%
8,NC(=O)c1cn(Cc2c(F)cccc2F)nn1,-5.15%
9,CCCN(CCC)C(=O)C(CCC(=O)O)NC(=O)c1ccccc1 (stereo not given),1.45%
10,CC(N=C(NC#N)Nc1ccncc1)C(C)(C)C (stereo not given),1.7%
11,CC(=O)OCC1=C(C(=O)O)N2C(=O)[C@@H](NC(=O)Cc3cccs3)[C@H]2SC1,13.2%
12,CSc1ccc(C(=O)c2[nH]c(=O)[nH]c2C)cc1,19.3%
13,COC(=O)[C@@H](N)Cc1ccc(O)c(O)c1,17.9%
14,c1cc(CN2CCCCC2)cc(OCCCNc2nc3ccccc3s2)c1,1.42%
15,Cc1cccc(C)c1NC(=O)C(C)N (stereo not given),14.5%
16,NCCCNCCSP(=O)(O)O,13.1%
17,Cc1scc2c1N(C(=O)CN1CCN(C)CC1)c1ccccc1NC2=O,5.1%
